# Results taken from the supplement of paper PMC11732987, “Enantioselective OTUD7B fragment discovery through chemoproteomics screening and high-throughput optimisation” (Communications Chemistry, 2025).
# Values without a mark were called inactive.
# Assays:
# Test in all cases: log2 ratio of Biotin-Ahx-Ub-VS probe labelling (fragment/DMSO); higher = less target engagement (more negative = stronger competition), active = hit call of the paper (q ≤ 0.05, log2 ratio ≤ -1)
# Details in all cases: compound concentration: 200 uM; treatment time: 3 h
# USP19 = biological target: T1, USP19 (UniProt O94966)
# T1 sequence (whole entry): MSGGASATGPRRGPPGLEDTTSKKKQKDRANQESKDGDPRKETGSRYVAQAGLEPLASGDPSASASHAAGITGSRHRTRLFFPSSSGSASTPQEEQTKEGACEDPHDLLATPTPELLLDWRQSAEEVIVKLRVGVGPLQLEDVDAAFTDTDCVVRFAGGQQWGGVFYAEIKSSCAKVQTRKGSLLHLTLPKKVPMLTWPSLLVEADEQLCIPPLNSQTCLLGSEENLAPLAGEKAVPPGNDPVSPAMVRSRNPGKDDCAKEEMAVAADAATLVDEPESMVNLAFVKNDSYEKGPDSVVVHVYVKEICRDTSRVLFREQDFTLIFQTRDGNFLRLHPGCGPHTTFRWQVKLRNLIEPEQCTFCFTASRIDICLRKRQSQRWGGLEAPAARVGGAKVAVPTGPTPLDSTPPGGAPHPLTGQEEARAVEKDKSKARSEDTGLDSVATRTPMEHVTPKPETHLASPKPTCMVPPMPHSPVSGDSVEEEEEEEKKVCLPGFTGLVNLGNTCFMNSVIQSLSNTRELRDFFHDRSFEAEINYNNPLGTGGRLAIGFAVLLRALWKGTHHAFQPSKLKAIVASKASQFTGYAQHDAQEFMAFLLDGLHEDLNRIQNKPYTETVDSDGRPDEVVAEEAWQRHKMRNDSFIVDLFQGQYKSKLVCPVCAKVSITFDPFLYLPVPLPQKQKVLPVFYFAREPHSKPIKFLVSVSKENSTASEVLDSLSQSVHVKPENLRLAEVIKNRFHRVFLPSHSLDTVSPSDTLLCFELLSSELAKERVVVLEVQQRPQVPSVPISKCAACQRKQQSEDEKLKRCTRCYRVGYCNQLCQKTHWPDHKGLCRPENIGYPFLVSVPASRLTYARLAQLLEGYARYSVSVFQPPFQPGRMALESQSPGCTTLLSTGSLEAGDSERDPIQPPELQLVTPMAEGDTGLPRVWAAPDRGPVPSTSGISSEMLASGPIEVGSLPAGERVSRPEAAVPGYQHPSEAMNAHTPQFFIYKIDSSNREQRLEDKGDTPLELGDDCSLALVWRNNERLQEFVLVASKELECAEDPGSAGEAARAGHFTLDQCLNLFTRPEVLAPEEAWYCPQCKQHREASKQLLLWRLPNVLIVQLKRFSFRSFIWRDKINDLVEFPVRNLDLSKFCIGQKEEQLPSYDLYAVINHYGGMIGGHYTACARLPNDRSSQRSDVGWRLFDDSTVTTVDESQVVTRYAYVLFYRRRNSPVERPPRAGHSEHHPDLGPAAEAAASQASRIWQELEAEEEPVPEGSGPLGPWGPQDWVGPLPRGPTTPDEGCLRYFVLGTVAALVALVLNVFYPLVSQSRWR
# How it was run: (§1)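 Using Biotin-Ahx-Ub-VS at 0.5 µM final for 1 h, DUBs were labelled in HEK293T lysate (495 µg per sample) that had first been treated in triplicate with fragment at 200 µM or vehicle for 3 h. NeutrAvidin enrichment, LysC and trypsin digestion and diaPASEF LC-MS/MS followed. Spectronaut label-free quantities were global-median-normalised. Values are average log2 fragment/vehicle ratios by unpaired t-test, using proteins with ≥2 unique peptides.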
# USP22 = biological target: T2, USP22 (UniProt Q9UPT9)
# T2 sequence (whole entry): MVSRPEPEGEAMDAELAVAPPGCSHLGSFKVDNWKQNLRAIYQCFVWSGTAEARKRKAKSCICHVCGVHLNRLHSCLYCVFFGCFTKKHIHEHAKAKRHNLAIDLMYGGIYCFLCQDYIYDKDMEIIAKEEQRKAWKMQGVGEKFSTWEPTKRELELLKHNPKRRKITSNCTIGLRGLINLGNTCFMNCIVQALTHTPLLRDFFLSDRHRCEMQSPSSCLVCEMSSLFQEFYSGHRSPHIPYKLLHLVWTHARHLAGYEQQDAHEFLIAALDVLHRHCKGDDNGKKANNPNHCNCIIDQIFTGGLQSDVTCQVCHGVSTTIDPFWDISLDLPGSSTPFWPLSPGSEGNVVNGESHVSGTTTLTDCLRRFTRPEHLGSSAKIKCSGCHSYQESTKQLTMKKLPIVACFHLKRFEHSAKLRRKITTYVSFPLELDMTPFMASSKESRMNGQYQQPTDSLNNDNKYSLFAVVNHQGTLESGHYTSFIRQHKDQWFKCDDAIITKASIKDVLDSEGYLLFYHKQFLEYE
# How it was run: as §1
# USP24 = USP24 (UniProt Q9UPU5)
# USP24, sequence (Q9UPU5 whole entry): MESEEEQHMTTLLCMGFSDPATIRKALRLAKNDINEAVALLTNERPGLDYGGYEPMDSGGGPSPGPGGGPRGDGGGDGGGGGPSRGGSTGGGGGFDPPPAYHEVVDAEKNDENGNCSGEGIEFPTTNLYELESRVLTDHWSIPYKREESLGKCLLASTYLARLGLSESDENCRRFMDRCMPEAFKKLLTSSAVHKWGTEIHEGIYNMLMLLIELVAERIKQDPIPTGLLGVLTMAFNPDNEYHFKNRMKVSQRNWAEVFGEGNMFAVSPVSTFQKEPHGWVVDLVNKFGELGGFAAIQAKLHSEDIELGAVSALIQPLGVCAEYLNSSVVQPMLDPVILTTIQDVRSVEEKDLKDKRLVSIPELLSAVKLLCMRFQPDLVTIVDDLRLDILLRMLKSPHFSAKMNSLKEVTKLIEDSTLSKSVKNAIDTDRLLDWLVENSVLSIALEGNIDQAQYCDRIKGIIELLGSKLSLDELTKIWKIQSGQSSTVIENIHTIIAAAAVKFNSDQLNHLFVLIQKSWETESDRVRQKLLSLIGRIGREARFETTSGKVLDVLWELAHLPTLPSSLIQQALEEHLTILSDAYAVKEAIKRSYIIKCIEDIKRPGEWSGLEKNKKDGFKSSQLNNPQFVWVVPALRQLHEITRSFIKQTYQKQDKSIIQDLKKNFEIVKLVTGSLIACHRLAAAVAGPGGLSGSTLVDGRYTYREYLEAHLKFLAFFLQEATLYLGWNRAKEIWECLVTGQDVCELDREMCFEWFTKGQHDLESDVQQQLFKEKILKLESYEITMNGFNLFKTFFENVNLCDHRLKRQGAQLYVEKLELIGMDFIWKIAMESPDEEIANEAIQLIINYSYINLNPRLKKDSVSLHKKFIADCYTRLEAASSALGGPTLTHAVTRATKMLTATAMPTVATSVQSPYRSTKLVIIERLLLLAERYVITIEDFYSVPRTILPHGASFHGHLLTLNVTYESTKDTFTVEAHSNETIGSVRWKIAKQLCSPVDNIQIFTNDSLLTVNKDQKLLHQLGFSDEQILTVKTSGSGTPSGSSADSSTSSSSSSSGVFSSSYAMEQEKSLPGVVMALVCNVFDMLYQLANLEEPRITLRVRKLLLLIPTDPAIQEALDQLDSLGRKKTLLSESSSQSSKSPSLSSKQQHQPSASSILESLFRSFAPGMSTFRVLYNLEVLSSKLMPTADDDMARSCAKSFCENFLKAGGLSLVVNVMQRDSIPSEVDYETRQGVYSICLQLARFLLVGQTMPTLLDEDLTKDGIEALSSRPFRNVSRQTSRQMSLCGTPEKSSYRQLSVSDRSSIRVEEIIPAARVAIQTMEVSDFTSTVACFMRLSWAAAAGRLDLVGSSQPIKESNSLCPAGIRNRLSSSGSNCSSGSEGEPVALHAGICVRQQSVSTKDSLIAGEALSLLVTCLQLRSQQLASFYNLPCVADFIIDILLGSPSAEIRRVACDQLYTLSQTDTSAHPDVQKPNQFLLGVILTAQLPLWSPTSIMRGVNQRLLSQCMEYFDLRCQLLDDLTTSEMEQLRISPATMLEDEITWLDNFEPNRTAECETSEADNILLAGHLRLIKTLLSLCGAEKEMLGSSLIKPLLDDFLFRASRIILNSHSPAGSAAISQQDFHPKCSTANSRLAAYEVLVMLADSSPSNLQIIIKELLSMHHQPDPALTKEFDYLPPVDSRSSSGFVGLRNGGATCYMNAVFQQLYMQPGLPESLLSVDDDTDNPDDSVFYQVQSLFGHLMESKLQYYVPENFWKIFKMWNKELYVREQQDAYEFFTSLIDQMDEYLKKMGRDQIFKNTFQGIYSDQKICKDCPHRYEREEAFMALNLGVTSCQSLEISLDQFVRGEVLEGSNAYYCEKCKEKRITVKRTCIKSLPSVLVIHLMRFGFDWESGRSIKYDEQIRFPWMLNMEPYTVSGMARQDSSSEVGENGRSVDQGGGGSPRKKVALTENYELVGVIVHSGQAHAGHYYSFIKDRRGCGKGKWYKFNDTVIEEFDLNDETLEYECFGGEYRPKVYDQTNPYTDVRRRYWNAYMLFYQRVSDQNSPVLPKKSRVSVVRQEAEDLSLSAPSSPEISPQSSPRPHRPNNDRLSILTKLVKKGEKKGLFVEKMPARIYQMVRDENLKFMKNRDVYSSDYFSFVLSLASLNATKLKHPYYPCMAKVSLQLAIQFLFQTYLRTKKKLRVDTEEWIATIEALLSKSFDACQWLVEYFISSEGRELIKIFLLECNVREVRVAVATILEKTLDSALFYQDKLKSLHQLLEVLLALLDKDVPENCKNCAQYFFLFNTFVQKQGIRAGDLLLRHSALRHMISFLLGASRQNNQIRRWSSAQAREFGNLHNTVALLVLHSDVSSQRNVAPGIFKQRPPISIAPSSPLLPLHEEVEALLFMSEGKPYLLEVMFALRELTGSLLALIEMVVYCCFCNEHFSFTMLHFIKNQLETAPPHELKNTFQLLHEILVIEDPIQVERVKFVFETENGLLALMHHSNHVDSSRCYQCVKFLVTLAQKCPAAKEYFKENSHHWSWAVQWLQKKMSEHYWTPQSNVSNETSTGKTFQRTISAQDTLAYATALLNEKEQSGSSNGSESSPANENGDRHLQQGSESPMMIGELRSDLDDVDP
# How it was run: as §1
# USP25 = biological target: T3, USP25 (UniProt Q9UHP3)
# T3 sequence (whole entry): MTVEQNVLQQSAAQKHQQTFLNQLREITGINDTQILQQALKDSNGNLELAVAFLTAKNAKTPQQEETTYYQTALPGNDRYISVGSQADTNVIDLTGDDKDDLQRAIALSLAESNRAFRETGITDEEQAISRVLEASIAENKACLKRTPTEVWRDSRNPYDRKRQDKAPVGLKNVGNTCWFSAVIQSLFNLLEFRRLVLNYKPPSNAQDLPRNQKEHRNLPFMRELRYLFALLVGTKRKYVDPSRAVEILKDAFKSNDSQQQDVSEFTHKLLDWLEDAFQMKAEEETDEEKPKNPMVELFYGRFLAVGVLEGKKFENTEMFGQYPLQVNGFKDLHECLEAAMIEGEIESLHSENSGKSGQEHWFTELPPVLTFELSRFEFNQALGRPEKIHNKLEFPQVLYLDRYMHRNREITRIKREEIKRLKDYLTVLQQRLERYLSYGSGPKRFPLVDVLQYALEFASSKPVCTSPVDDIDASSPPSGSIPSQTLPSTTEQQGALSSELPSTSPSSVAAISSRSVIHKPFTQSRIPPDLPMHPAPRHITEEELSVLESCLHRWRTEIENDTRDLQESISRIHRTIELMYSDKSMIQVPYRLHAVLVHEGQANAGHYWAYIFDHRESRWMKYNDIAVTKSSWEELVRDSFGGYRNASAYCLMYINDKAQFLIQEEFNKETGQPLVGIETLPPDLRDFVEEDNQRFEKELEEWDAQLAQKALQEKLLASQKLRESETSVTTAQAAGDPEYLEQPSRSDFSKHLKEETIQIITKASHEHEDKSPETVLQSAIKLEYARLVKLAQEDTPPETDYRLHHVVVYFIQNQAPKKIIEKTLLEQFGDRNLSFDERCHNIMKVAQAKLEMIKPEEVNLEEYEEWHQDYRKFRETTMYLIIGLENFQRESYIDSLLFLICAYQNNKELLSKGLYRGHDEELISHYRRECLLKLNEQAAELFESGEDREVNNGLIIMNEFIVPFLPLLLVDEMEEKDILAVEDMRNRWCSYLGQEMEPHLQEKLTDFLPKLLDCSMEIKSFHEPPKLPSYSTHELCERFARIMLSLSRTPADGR
# How it was run: as §1
# USP28 = biological target: T4, USP28 (UniProt Q96RU2)
# T4 sequence (whole entry): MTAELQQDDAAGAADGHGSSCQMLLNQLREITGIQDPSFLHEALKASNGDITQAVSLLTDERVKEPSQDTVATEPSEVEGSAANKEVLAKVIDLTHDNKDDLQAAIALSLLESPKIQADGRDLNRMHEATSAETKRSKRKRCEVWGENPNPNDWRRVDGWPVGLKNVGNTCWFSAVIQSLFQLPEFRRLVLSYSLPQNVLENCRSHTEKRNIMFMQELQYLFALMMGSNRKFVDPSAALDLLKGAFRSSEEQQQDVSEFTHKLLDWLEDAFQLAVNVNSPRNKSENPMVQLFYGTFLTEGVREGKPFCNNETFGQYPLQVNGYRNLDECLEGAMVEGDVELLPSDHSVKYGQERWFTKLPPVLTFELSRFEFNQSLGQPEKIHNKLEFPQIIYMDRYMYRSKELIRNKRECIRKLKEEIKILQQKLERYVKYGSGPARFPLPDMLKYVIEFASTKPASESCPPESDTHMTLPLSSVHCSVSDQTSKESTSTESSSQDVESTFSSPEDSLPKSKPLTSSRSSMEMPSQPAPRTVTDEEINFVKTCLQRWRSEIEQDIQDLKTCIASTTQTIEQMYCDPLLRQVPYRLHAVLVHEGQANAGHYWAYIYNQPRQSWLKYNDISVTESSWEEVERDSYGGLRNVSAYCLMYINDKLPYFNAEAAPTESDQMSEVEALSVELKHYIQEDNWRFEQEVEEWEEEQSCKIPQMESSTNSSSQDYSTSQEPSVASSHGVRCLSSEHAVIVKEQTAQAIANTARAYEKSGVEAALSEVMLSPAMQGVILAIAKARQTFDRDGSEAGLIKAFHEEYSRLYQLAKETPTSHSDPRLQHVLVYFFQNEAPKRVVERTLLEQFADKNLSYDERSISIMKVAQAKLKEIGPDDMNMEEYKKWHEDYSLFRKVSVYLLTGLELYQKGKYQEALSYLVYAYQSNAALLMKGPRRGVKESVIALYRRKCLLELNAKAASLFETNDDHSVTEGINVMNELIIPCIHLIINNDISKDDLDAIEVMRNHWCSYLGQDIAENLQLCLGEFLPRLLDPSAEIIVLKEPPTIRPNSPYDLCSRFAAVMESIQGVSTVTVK
# How it was run: as §1
smiles,measurement,setting,value
CN1C(=O)c2ccc(NC(=O)CCl)cc2C1=O,log2 ratio of Biotin-Ahx-Ub-VS probe labelling,USP19,-0.358
same,log2 ratio of Biotin-Ahx-Ub-VS probe labelling,USP22,0.0519
same,log2 ratio of Biotin-Ahx-Ub-VS probe labelling,USP24,-0.467
same,log2 ratio of Biotin-Ahx-Ub-VS probe labelling,USP25,-1.54 (active)
same,log2 ratio of Biotin-Ahx-Ub-VS probe labelling,USP28,-1.5 (active)
